Screens as filed in PubChem BioAssay.
Coupling enz: qHTS Assay for Inhibitors of Fructose-1,6-bisphosphate Aldolase from Giardia Lamblia: Coupling assay counterscreen. activity change, negative = inhibition, % at 58.2 µM, hits read low. coupling enzyme system counterscreen, AmpLite Red fluorescence. 290,000 tested, 0.67% active; in the data active = activity change below about -30%
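Coupling enzymes only (glyceraldehyde-3-phosphate) + compound, at 57.5 uM final, 10 min RT; add substrate/coupling/AmpLite Red mix, 20 min RT; fluorescence ex 525/em 598 nm. Actives flag coupling-system interference.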
Tau fibril ThT: qHTS for Inhibitors of Tau Fibril Formation, Thioflavin T Binding | Microtubule-associated protein tau (Homo sapiens), P10636 | recombinant tau K18 P301L, heparin-induced fibrillization, ThT fluorescence | Potency, µM (top dose mostly 57.4 µM), usual class: inhibitors | 270,000 tested, 2.1% active; also: nearly all actives have a fitted effect of over 55% in size
Target sequence (P10636 561-689 P618L limits assumed): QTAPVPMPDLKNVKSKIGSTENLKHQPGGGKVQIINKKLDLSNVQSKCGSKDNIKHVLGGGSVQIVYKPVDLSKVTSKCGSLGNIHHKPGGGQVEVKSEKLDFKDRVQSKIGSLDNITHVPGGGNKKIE
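Heparin-induced fibrillization of the P301L-mutant K18 repeat-domain fragment of human tau was followed by ThT binding in quantitative high-throughput format.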
USP1-UAF1 inh: Inhibitors of USP1/UAF1: Primary Screen; 390,000 tested, 0.23% active; AID 743255, 2014; recombinant USP1/UAF1, Ub-Rhodamine cleavage fluorescence; Potency, µM (top dose mostly 57.1 µM), actives largely listed as inhibitors; also: nearly all actives have a fitted effect of over 60% in size
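USP1/UAF1 complex (1 nM) preincubated 15 min at room temperature with compound, then Ub-Rho substrate (150 nM final) added. Kinetic fluorescence at 480/540 nm over 6 reads at 60 s intervals; 50 mM HEPES pH 7.8, 0.5 mM EDTA, 0.1 mg/ml BSA, 1 mM TCEP, 0.01% Tween-20.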
Tau fibril FP: qHTS for Inhibitors of Tau Fibril Formation, Fluorescence Polarization. K18 P301L tau heparin fibrillization, Alexa594 FP, 6 h. Microtubule-associated protein tau (Homo sapiens), P10636. Potency, µM (top dose mostly 57.7 µM), usual class: inhibitors. 280,000 tested, 0.39% active. AID 1468, 2008; also: nearly all actives have a fitted effect of over 55% in size
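Read-out: fluorescence polarization of Alexa 594-labeled tau (0.24 uM), 555 nm excitation, 632 nm emission. Mixtures held 15 uM unlabeled K18 P301L, compound and 20 uM heparin, pH 7 acetate buffer, incubated 6 hr at 37 C.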
Tau fluor cs: Counterscreen qHTS for Inhibitors of Tau Fibril Formation, Fluorescence Polarization; AID 1463, 2008; tau K18 P301L Alexa594 fluorescence, heparin fibrillization; 280,000 tested, 0.93% active; Potency, µM (highest dose often 57.7 µM); also: nearly all actives have a fitted effect of over 55% in size
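Human tau K18 P301L (15 uM unlabeled, 0.24 uM Alexa 594-labeled) in 100 mM sodium acetate pH 7 with 20 uM heparin, 6 hr at 37 C. ThT 30 uM added, 1 hr ambient; Alexa 594 FP and total fluorescence read at 555/632 nm.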
Each line names hits and unclear results; the compound was inactive in the other large screens; ! = not confirmed by another sample; [ ] = dose if it differs, or a comment. Compounds with a hit are over-represented: about 2.3% of the library has one in this group of screens. Unless noted, calls follow the shape of the dose curve; as a rule, active = well fitted curve in the direction sought with a large enough effect; inconclusive = small, poorly fitted or top-dose-only effect, or another doubt; inactive = no such curve, though single readings can be large; an effect the other way counts as inactive or inconclusive.

CCc1ccc2occ(CC(=O)NCc3ccccc3)c2c1	none (no result: Coupling enz)
Cc1cc(Nc2cccc(Cl)c2)nc2ccc(NC(=O)Cc3cccc(C(F)(F)F)c3)cc12	Tau fibril ThT inconclusive, Tau fibril FP inconclusive, Tau fluor cs 3.98µM[quencher] (no result: Coupling enz)
COC(=O)c1c(C)nc2ccccc2c1C(=O)O	none
CC1(C)CCCN(C(=O)c2ccc3c(c2NCCO)C(=O)c2ccccc2C3=O)C1	Tau fibril ThT 14.1µM, Tau fluor cs inconclusive
O=S(=O)(NCCc1nnc2ccc(SCc3cccc(Cl)c3)nn12)c1ccccc1	Tau fibril ThT inconclusive (no result: Coupling enz)
O=[N+]([O-])c1ccc(O)c(/C=N/Nc2nc3ccccc3[nH]2)c1	Tau fibril ThT 8.9µM, Tau fluor cs inconclusive
CC(=O)c1ccc(Nc2nc3ccccc3nc2NS(=O)(=O)c2cccs2)cc1	none (no result: Tau fibril ThT, Tau fibril FP, Tau fluor cs)
COc1cc(/C=N/NC(=Nc2ccc(C)cc2)c2nc3ccccc3s2)ccc1O	Tau fibril ThT inconclusive, USP1-UAF1 inh inconclusive, Tau fluor cs 11µM[quencher]
O=C1N=C(O)CN1/N=C\c1ccc(-c2ccc([N+](=O)[O-])cc2)o1	Tau fibril ThT 14µM (no result: USP1-UAF1 inh)
COc1ccc(C2c3cc(OC)c(OC)cc3Cc3c4cc(OC)c(OC)cc4cc[n+]32)cc1OC (configuration not stated)	none (no result: USP1-UAF1 inh)
COc1ccc(Nc2ncc(C(=O)N3CCN(c4cccc(Cl)c4)CC3)c3ccccc23)cc1	USP1-UAF1 inh inconclusive, Tau fluor cs inconclusive (no result: Coupling enz)
O=C(c1ccccc1F)N(Cc1cccnc1)Cc1cc2cc3c(cc2[nH]c1=O)OCCO3	none
Cc1csc(NC(=O)CSc2nsc(SCC(=O)Nc3nc(C)cs3)c2C#N)n1	Tau fibril ThT 4µM, Tau fluor cs 10µM[quencher]
COC(=O)N1[C@H]2CC[C@@]3(C)C=C(C)O[C@]1(C)C3c1ccccc12	none (no result: USP1-UAF1 inh)
O=C(Nc1ccc([N+](=O)[O-])cc1Cl)c1cccc([N+](=O)[O-])c1	none (no result: Coupling enz, Tau fibril ThT, Tau fibril FP, Tau fluor cs)
c1ccc(CNc2cc(-c3ccoc3)ncn2)cc1	none (no result: Tau fibril ThT, USP1-UAF1 inh, Tau fibril FP, Tau fluor cs)
COc1ccc(O)c(/C=N/Nc2nc3ccccc3[nH]2)c1	Tau fibril ThT 14µM, Tau fluor cs inconclusive
O=C(Nc1ccc(Cc2ccncc2)cc1)c1ccc(Cl)c([N+](=O)[O-])c1	Coupling enz -36.1
N#Cc1cc(-c2ccccc2)nn1-c1ccccc1	Coupling enz -41.0, Tau fibril ThT inconclusive, Tau fibril FP inconclusive, Tau fluor cs inconclusive
CCn1cc2nc(SCc3ccc(F)cc3)n(Cc3ccc(Cl)cc3)c(=O)c2n1	none (no result: Coupling enz)
Brc1ccc(N=Nc2ccc3ccccc3n2)cc1	Tau fibril ThT 1.1µM
COc1ccc(S(=O)(=O)N(CCc2ccccc2)CC(=O)Nc2ccc(C)c(C)c2)cc1OC	Tau fluor cs inconclusive (no result: Coupling enz)
Cc1ccc2occ(CC(=O)Nc3ccc(Cl)c(C(F)(F)F)c3)c2c1	USP1-UAF1 inh inconclusive, Tau fibril FP 14µM, Tau fluor cs inconclusive (no result: Coupling enz)
O=C1C2C3C=CC(C4CC34)C2C(=O)N1/N=C/c1ccc(-c2ccc([N+](=O)[O-])cc2)o1 (configuration not stated)	Tau fibril ThT inconclusive
C(=N\Nc1nc2ccccc2[nH]1)/c1cccs1	Tau fibril ThT 5µM, Tau fibril FP 18µM, Tau fluor cs inconclusive
CC(=C/c1ccco1)/C=N/N1CCN(c2ccccc2)CC1	Tau fibril ThT 14µM (no result: Coupling enz)
COc1ccccc1/C=C/c1nc2ccccc2n1C(C)C	Tau fibril ThT inconclusive (no result: Coupling enz)
NC(=S)N/N=C/c1ccc(-c2ccc([N+](=O)[O-])cc2)o1	Tau fibril ThT 7.9µM, Tau fibril FP inconclusive, Tau fluor cs inconclusive
